The values below come from PubChem BioAssay (NCATS).

“And” between values parts separate entries of the source, which are not always exact repeats. Identical values can stand only once. Inconclusive results are not listed. Where a structure was tested more than once in an assay, its records may differ in their call. The source made the active and inactive calls. Unless noted, the call rests on the fitted dose curve.

Assay [1] addresses Glucocorticoid receptor (Homo sapiens) (UniProt P04150). Kind of assay: qHTS assay for small molecule agonists of glucocorticoid receptor signaling (AID 588532; active means well fitted curve in the direction sought with a large enough effect in the signal ratio, with a control signal flat; the % refers to the signal ratio;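 further: 100% = dexamethasone at 0.1 µM and 0% = DMSO only wells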). The note with it: HeLa MMTV-bla, beta-lactamase ratio, agonist, 18 h; activation: stronger effect = higher value, percent of dexamethasone control, DMSO zero. In a few lines:
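Cells were plated and rested 3-5 h at 37 C, compounds were added in titration and incubated 18 h, then CCF4 substrate was loaded for 2 h at RT before reading blue/green fluorescence. EC50 came from Hill-equation fitting.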
For orientation: Quantitative high-throughput screening tests each substance at several concentrations.

The target in assay [2] is Vitamin D3 receptor (Homo sapiens) (UniProt P11473). Briefly: qHTS assay for small molecule agonists of vitamin D receptor signaling (AID 588543).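 Further: 0% = DMSO basal and 100% = reference agonist control.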 In a few lines: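 Agonist-mode beta-lactamase reporter: HEK293T VDR-UAS-bla cells in charcoal-stripped 2% FBS, compound series 16 h 37 C, CCF4 2 h RT. EC50 from Hill fit, scaled against DMSO and 50 nM calcitriol control.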
Sequence of Vitamin D3 receptor (Homo sapiens) (P11473 whole entry, looked up): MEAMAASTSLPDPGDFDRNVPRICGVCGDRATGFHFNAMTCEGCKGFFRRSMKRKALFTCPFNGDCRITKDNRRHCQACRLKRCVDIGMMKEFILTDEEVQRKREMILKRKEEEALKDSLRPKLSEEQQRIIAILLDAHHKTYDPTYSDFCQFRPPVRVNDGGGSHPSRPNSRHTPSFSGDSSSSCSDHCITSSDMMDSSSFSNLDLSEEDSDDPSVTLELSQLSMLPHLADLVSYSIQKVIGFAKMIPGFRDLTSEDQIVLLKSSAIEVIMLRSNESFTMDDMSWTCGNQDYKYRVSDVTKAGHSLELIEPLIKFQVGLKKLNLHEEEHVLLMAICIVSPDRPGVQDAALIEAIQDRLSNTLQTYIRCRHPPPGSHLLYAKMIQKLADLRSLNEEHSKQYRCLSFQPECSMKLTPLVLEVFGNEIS
Assay [3] is described as follows: qHTS assay for environmental chemicals that activate the Aryl hydrocarbon Receptor (AhR) signaling pathway (AID 651777; active means well fitted curve in the direction sought with a large enough effect; an effect the other way counts as inactive or inconclusive; further: nearly all actives have a fitted effect of over 15% in size; further: potency means the concentration at half of the fitted maximal effect; on activation: % of control where 0% means no effect). The note with it: 1A2-DRE human hepatoma cells, luciferase, 24 h; activation: stronger effect = higher value. The essentials: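 Reporter gene assay: hepatoma cells with DRE/CYP1A2-luciferase, 24 hr compound incubation at 37 C, 5% CO2, luminescence after One-Glo (30 min, RT).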

For assay [4], the target named is Peroxisome proliferator-activated receptor alpha (Homo sapiens) (UniProt Q07869). Briefly: qHTS assay for small molecule agonists of the peroxisome proliferator-activated receptor alpha (PPARalpha) signaling pathway (AID 651778; active means well fitted curve in the direction sought with a large enough effect; an effect the other way counts as inactive or inconclusive; further: % of control where 0% means no effect). The note with it: PathHunter PPARalpha complementation, chemiluminescence, 6 h; max response: stronger effect = higher value. In a few lines:
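Enzyme-fragment complementation assay in which ligand-bound PPARalpha translocates and forms an active enzyme that generates chemiluminescence. Cells were plated overnight, exposed to compound for 6 hr at 37 C, and then given detection reagent for 60 min at room temperature.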

Assay [5] can be described thus: qHTS assay for cell viability of the p53RE-bla HCT-116 cell line (AID 743292; active means well fitted curve in the direction sought with a large enough effect; an effect the other way counts as inactive or inconclusive; further: nearly all actives have a fitted effect of over 55% in size; further: potency means the concentration at half of the fitted maximal effect). The essentials:
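ATP-based luminescence, 16 h compound exposure at 37 C, p53RE-bla HCT-116 cells at 4,000/well.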

The nature of assay [6]: qHTS assay for small molecule activators of the human pregnane X receptor (PXR) signaling pathway (AID 720659; call rule not given here; further: 0% is about no effect).
Assay [7] concerns the target Peroxisome proliferator-activated receptor delta (Homo sapiens) (UniProt Q03181). Briefly: qHTS assay for small molecule agonists of peroxisome proliferator-activated receptor delta signaling (AID 588534).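 Further: 0% = DMSO basal wells and 100% = positive control agonist at 10 µM.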 In a few lines:
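Titration series tested in agonist mode on beta-lactamase reporter cells; 18 hrs at 37 C after a 5 hr pre-incubation. Readout: CCF4 fluorescence, 2 hrs RT. Hill equation gives EC50 and maximal response.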

Assay [8] has as its target Thyroid hormone receptor beta (Homo sapiens) (UniProt P10828). Kind of assay: qHTS assay for small molecule agonists of thyroid hormone receptor beta signaling (AID 588545).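 Further: 0% = DMSO only and 100% = 10 nM T3.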 The essentials: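 Stimulation of a TR-driven beta-lactamase reporter was quantified in GripTite HEK 293 cells. Compound series ran for 18 hrs; curves were normalized to T3 and DMSO controls and fitted to yield EC50.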

Assay [9] in a line: qHTS assay for small molecule activators of the p53 signaling pathway (AID 651743; active means well fitted activation curve with a large enough effect in the signal ratio, not every such curve was filed as active; the % refers to the signal ratio; further: series mostly up to about 92 µM; % of control where 0% means no effect). To be noted: HCT-116 p53RE-bla, beta-lactamase FRET ratio, 16 h; activation: stronger effect = higher value. The essentials: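 Reporter: beta-lactamase driven by p53 response elements, stably integrated in HCT-116 cells. Cells seeded at 4,000/well, 5 h preincubation, compound (DMSO) 16 h at 37 C; B/G FRET substrate 2 h RT; fluorescence intensity read.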

A short description of assay [10]: qHTS assay for small molecule activators of the nuclear factor-kappa B (NF-kB) signaling pathway (AID 651749; active means well fitted activation curve with a large enough effect in the signal ratio; the % refers to the signal ratio; further: series mostly up to about 77 µM; % of control where 0% means no effect). The note with it: NF-kB-bla ME-180 cells, beta-lactamase FRET ratio, 16 h; activation: stronger effect = higher value. In a few lines: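 NF-kB-bla ME-180 cells, 2,000/well; 23 nL compound or DMSO pinned; 16 hr, 37C/5% CO2; beta-lactamase FRET read-out.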
Assay [11] is described as follows: qHTS assay for small molecule agonists of the antioxidant response element (ARE) signaling pathway measured by Nrf2-dependant transcriptional activity (AID 720636; active means well fitted curve in the direction sought with a large enough effect in the repeat runs; an effect the other way counts as inactive or inconclusive; further: potency means the concentration at half of the fitted maximal effect;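 on activation: HepG2 cells with an ARE-driven luciferase reporter; % of control where 0% means no effect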). The essentials:
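Nrf2-dependent transcription is measured in ARE-luc HepG2 cells: compound is applied for 16 hr at 37 C after a 6 hr attachment period, and luciferase activity is quantified by luminescence using ONE-Glo.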

A short description of assay [12]: qHTS assay for small molecule agonists of the antioxidant response element (ARE) signaling pathway measured by Nrf2-dependant transcriptional activity - cell viability counter screen (AID 720653; active means well fitted curve in the direction sought with a large enough effect in the repeat runs; an effect the other way counts as inactive or inconclusive; further: on the % scale 0 is the no-effect control and ±100 the full control effect). The note with it: ARE-bla HepG2 viability, CellTiter-Glo ATP luminescence, 16 h; max response: stronger effect = lower value. In a few lines:
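ARE-bla HepG2 cells treated with compounds for 16 h at 37C; this counter screen measures viability as intracellular ATP by CellTiter-Glo luminescence after 30 min at room temperature.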

Assay [13] can be described thus: qHTS assay for cell viability of HEK293 cells (AID 743288; active means well fitted curve in the direction sought with a large enough effect; an effect the other way counts as inactive or inconclusive; further: on the % scale 0 is the no-effect control and ±100 the full control effect; nearly all actives have a fitted effect of over 50% in size). To be noted: ATP luminescence (CellTiter-Glo), 18 h; max response: stronger effect = lower value. The essentials: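 Readout is luciferase-coupled ATP content (CellTiter-Glo luminescence, 30 min room temperature) as a measure of metabolically competent cells. Parental HEK293 cells were plated 5 h or more before compound addition, then treated 18 h at 37 C.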

Assay [14] addresses Nuclear receptor subfamily 1 group I member 2 (Rattus norvegicus) (UniProt Q9R1A7). Briefly: qHTS assay for small molecule activators of the rat pregnane X receptor (rPXR) signaling pathway (AID 651751; call rule not given here; further: 0% is about no effect). To be noted: rPXR reporter cells, luciferase (One-Glo), 24 h.
The target of assay [15] is Cytochrome P450 3A4 (Homo sapiens) (UniProt P08684). Kind of assay: qHTS Assay for Activators of Cytochrome P450 3A4 (AID 885; active means well fitted curve in the direction sought with a large enough effect; an effect the other way counts as inactive or inconclusive; further: nearly all actives have a fitted effect of over 65% in size). The essentials: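 Human CYP3A4 dealkylates Luciferin-PPXE to luciferin, which luciferase detection converts to light. Substrate was at its KM (25uM), buffer 200mM KPO4, reaction 60 min at RT.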
Sequence of Cytochrome P450 3A4 (Homo sapiens) (P08684 whole entry, looked up): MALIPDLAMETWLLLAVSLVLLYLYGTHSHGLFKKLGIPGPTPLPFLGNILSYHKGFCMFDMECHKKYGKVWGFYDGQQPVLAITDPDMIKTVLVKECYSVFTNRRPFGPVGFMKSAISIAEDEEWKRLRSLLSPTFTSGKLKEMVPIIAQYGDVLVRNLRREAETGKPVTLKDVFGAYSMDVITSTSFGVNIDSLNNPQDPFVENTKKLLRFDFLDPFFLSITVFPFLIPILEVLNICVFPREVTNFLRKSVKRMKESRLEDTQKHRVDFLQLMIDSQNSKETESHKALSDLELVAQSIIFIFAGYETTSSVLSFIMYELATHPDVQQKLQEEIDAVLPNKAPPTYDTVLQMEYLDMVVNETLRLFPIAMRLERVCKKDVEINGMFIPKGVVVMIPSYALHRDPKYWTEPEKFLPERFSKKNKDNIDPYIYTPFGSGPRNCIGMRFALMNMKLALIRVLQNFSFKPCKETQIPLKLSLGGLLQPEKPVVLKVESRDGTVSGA
Assay [16] deals with Bile acid receptor (Homo sapiens) (UniProt Q96RI1). Kind of assay: qHTS assay for small molecule agonists of farnesoid X receptor signaling (AID 588527).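 Further: series mostly up to about 77 µM; 0% = vehicle basal and 100% = reference agonist.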 The note with it: HEK293T FXR-UAS-bla, beta-lactamase ratio, 16 h; activation: stronger effect = higher value. In a few lines: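 FXR-UAS-bla HEK293T cells (10% dialyzed FBS) preincubated 5-7 h at 37 C, then compounds at up to 92 uM for 16 h at 37 C. CCF4 beta-lactamase read-out after 2 h RT. Normalized to chenodeoxycholic acid (100 uM) and DMSO; Hill fit gave EC50 and efficacy.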
Sequence of Bile acid receptor (Homo sapiens) (Q96RI1 whole entry, looked up): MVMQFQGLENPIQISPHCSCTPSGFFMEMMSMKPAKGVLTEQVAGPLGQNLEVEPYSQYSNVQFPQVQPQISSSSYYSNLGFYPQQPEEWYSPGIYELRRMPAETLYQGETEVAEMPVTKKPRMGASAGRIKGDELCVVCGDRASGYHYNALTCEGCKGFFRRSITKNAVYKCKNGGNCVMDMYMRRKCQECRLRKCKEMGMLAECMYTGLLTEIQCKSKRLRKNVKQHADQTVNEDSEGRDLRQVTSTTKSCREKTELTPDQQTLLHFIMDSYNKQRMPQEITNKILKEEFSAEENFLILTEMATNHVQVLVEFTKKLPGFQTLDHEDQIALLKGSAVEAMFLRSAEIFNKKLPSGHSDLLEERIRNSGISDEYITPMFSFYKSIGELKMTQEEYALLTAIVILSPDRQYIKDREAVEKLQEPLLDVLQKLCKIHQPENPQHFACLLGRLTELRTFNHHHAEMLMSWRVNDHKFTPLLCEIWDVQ

In assay [17] the target is Vitamin D3 receptor (Homo sapiens) (UniProt P11473). Briefly: qHTS assay for small molecule antagonists of vitamin D receptor signaling (AID 588541).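 Further: receptor activated by calcitriol during compound treatment; series mostly up to about 77 µM; on the % scale 0 is the no-effect control and ±100 the full control effect.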 The essentials:
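VDR-UAS-bla HEK293T cells in 2% charcoal-stripped FBS were stimulated with 1-alpha,25-dihydroxyvitamin D3 (3 nM final) plus compound for 16 h at 37 C. The beta-lactamase CCF4 readout was normalized to 50 nM agonist and DMSO, and Hill fits gave IC50.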

The nature of assay [18]: qHTS assay for small molecule agonists of retinoid X receptor alpha signaling (AID 588544).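 On activation: 0% = DMSO basal wells and 100% = reference agonist.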 To be noted: HEK293T RXRa-UAS-bla, beta-lactamase reporter, 18 h; 530 nm emission.
In assay [19] the target is Retinoic acid receptor RXR-alpha (Homo sapiens) (UniProt P19793). The description is as above.
Sequence of Retinoic acid receptor RXR-alpha (Homo sapiens) (P19793 whole entry, looked up): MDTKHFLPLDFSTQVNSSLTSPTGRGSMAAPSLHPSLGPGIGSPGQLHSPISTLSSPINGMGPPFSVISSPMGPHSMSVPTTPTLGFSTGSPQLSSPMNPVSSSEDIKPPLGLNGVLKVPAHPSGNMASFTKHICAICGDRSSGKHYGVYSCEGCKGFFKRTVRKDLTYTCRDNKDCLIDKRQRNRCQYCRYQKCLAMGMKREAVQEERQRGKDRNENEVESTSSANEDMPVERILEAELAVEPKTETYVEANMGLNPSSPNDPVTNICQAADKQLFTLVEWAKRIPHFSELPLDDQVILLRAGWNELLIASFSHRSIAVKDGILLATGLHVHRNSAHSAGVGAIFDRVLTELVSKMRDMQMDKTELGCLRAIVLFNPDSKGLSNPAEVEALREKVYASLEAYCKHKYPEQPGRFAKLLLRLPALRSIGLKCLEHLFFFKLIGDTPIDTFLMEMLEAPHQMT
Assay [20] is described as follows: qHTS assay for small molecule antagonists of retinoid X receptor alpha signaling (AID 588546; active means well fitted inhibition curve with a large enough effect in the signal ratio, with a control signal flat, not every such curve was filed as active; the % refers to the signal ratio;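 further: cells stimulated with 9-cis-retinoic acid as agonist; on the % scale 0 is the no-effect control and ±100 the full control effect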). To be noted: HEK293T RXRa-UAS-bla, beta-lactamase ratio, antagonist mode; measured here: W530 green channel, cytotoxicity proxy. The essentials: (§1)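 Beta-lactamase reporter inhibition, read as CCF4 fluorescence ratio (ex 405, em 460/530 nm) after 2 h at RT. HEK293T UAS-bla cells, 2500/well, were stimulated with 9-cis-RA at 500 or 100 nM final alongside test compound for 18 h at 37 C.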

Assay [21] concerns the target Retinoic acid receptor RXR-alpha (Homo sapiens) (UniProt P19793). The assay is described as above. The note with it: HEK293T RXRa-UAS-bla, beta-lactamase ratio, antagonist mode. The essentials:
as §1

The nature of assay [22]: qHTS assay for small molecule agonists of the antioxidant response element (ARE) signaling pathway (AID 651741; active means well fitted activation curve with a large enough effect in the signal ratio; the % refers to the signal ratio; further: potency means the concentration at half of the fitted maximal effect). In a few lines:
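HepG2 ARE-bla reporter cells, 2,000/well; 5 h settle at 37 C/5% CO2; compound pin transfer (23 nL, DMSO); 16 h at 37 C; LiveBLAzer B/G FRET substrate, 2 h RT; fluorescence intensity read.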

Sequence of Glucocorticoid receptor (Homo sapiens) (P04150 whole entry, looked up): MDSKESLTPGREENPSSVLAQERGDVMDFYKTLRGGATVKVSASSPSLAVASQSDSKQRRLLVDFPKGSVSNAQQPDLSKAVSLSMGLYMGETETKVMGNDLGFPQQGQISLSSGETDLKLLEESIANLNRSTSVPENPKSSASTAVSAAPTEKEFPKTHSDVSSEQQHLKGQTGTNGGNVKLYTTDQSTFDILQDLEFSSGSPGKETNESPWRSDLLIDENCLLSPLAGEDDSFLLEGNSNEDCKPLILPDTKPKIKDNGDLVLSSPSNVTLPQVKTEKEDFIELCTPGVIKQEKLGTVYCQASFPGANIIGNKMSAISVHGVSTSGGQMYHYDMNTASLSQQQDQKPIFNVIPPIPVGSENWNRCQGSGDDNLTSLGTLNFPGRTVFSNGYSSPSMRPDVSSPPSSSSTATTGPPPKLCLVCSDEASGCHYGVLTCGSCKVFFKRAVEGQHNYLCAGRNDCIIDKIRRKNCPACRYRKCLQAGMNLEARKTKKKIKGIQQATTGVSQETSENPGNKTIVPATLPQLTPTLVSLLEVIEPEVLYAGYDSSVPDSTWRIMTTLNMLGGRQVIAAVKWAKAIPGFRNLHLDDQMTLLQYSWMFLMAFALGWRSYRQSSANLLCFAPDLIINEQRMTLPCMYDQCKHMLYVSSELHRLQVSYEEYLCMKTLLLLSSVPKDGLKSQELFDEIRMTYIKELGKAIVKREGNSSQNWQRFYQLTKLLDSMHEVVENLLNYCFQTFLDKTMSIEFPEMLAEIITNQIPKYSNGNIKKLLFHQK
Sequence of Peroxisome proliferator-activated receptor alpha (Homo sapiens) (Q07869 whole entry, looked up, the tested form may be a part): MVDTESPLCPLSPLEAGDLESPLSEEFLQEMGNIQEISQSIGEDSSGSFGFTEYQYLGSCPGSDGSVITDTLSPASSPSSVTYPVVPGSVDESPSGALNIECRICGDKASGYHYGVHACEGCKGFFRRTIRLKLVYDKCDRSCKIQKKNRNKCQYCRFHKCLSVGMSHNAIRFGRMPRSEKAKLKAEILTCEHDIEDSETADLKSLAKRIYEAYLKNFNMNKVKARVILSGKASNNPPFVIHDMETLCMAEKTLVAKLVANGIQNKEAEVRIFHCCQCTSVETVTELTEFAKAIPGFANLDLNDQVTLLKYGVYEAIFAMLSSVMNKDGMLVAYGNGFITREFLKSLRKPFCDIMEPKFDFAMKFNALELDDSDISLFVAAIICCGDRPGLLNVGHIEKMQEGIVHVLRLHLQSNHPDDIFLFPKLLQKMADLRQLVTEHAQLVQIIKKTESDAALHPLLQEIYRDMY
Sequence of Peroxisome proliferator-activated receptor delta (Homo sapiens) (Q03181 whole entry, looked up): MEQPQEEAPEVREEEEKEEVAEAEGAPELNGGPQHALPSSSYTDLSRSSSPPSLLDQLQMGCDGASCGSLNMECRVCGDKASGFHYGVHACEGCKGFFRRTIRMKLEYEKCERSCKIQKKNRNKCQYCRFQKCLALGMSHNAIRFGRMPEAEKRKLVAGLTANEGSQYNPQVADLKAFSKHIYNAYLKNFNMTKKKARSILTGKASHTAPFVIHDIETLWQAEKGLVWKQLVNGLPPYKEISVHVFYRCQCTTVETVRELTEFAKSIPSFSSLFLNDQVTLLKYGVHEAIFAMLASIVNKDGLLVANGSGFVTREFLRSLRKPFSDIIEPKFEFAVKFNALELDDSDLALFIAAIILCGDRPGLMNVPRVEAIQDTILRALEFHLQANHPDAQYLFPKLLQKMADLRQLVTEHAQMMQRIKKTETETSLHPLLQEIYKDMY
Sequence of Nuclear receptor subfamily 1 group I member 2 (Rattus norvegicus) (Q9R1A7 whole entry, looked up): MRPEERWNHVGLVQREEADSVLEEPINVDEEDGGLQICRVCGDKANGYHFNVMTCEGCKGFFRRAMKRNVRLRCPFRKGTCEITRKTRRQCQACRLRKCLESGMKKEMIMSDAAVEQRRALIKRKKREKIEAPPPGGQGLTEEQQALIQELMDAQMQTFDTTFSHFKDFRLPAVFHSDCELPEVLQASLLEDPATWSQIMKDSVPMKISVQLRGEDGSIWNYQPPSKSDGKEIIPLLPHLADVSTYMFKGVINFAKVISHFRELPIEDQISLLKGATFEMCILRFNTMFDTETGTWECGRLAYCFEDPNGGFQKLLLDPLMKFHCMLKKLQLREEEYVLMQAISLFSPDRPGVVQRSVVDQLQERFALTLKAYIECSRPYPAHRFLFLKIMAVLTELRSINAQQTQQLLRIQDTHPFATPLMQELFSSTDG
Sequence of Thyroid hormone receptor beta (Homo sapiens) (P10828 whole entry, looked up): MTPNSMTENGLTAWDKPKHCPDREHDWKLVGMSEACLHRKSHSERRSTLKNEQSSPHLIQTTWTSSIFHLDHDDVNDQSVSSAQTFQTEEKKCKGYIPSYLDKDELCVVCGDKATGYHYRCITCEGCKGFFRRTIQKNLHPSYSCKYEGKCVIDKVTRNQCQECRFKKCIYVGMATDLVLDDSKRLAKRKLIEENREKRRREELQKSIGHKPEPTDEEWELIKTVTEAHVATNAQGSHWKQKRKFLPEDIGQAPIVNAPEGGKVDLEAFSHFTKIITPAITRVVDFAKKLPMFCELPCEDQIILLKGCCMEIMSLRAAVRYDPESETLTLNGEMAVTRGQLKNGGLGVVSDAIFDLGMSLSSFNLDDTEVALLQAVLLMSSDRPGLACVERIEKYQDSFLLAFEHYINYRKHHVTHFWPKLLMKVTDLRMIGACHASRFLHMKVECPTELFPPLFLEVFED

Regarding `O=C1C(Cl)=C(Cl)C(=O)c2ccccc21`, in assay [1], the activation was -5.64% (inactive). Further, the compound was called inactive in assay [2] and in assay [6]. For the same compound, the Potency in assay [3] and in assay [5] was 50.1 µM (active) throughout. In addition, the max response in assay [4] is -10.7% (inactive).
`CCCCCCC=O`: the outcome in [7] was inactive.
On to `CCOP(=O)(OCC)Oc1nc(Cl)c(Cl)cc1Cl`, for which the activation in [1] was -1.13% (inactive); in assay [9] it was -7.33% (inactive); in assay [10] it was -2.7% (inactive); in [3] it was 3.16% (inactive). For the same compound, the call in assay [7], in assay [2] and in [6] was inactive. For the same compound, the Potency entry in [8], in assay [11] and in assay [5] was “inactive” throughout. The max response in assay [4] is -1.51% (inactive); in [12], 6.34% (inactive); in assay [13], -13.2% (inactive); in assay [14], 2.55% (inactive).
For `Nc1ccc(Cl)cc1Cl`, in assay [15], the Potency entry is “inactive”. Moreover, the activation in assay [16] is 0.621% (inactive) and -4.4% (inactive).
Take `S=C(S)NCCNC(=S)S`: the activation in assay [1] is -2.17% (inactive). The Potency entry in assay [17] and in assay [19] was “inactive” in each case. Further, in assay [18], the max response was 9.28%.
On to `S=C([S-])NCCNC(=S)[S-].[Zn+2]`, for which, in assay [1], the activation was 4.35% (inactive). The Potency entry in assay [17] and in assay [19] was “inactive” in each case. For the same compound, the max response in assay [18] was 2.58%; in [20], -2.08% and 15.4%; in assay [21], 15.4% (inactive) and -59.9% (inactive). Further, the Potency is 21.7 µM (active) and 27.3 µM (active) in assay [22]; “inactive and 68.6 µM (active)” in assay [11].
